Screening data deposited in PubChem by National Center for Advancing Translational Sciences (NCATS).
ELG1 repair inh: qHTS screen for small molecules that inhibit ELG1-dependent DNA repair in human embryonic kidney (HEK293T) cells expressing luciferase-tagged ELG1; HEK293T ELG1-luciferase reporter, luminescence, 16 h; DNA damage induced by 5-fluorouridine; Potency, µM (doses to about 46.1 µM), for inactives: at the top dose activity change, negative = inhibition, usual class: inhibitors; 330,000 tested, 2.3% active; AID 504467, 2011; also: potency is read from the fitted curve at half-maximal effect; nearly all actives have a fitted effect of over 55% in size
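HEK293T cells expressing luciferase-tagged ELG1 (2,000/well) received 5-Fluorouridine plus compound or DMSO for 16 hr at 37 °C. Luciferase was read by ONE-Glo luminescence after 30 min at room temperature.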
TDP1 cell noCPT: qHTS for Inhibitors of human tyrosyl-DNA phosphodiesterase 1 (TDP1): qHTS in cells in absence of CPT; DT40 Tdp1-/- hTDP1 cells, no CPT, ATP luminescence, 48 h; 420,000 tested, 15% active; AID 686978, 2013; Potency, µM (doses to about 46.2 µM), without a hit: at the top dose activity change, negative = growth inhibition, usual class: inhibitors; also: potency is read from the fitted curve at half-maximal effect; nearly all actives have a fitted effect of over 55% in size
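Compound effects on proliferation are scored in DT40 Tdp1-/-;hTDP1 cells in the absence of CPT. ATP levels (CellTiter-Glo luminescence) are recorded after a ≥48 hr, 37 °C incubation.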
HT1080 IDH1KD tx: qHTS for induction of synthetic lethality in tumor cells producing 2HG: qHTS for the HT-1080-IDH1KD cell line; Potency, µM (titrated, usually from 46.1 µM), for inactives: top-dose activity, negative = toxicity, hits mostly cytotoxic; HT-1080 IDH1 knockdown viability, ATP luminescence, 48 h; 360,000 tested, 2% active;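 also: potency is read from the fitted curve at half-maximal effect; 0% = DMSO wells and -100% = cell-free medium wells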
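Cytotoxicity counter-line: IDH1KD HT-1080, 48 h, CellTiter-Glo. Curves classed by r2, magnitude and activity.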
DT40 TDP1 CPT: qHTS for Inhibitors of human tyrosyl-DNA phosphodiesterase 1 (TDP1): qHTS in cells in presence of CPT. chicken DT40 Tdp1-/-;hTDP1 cells + 20 nM CPT, ATP luminescence, 48 h. Potency, µM (highest dose often 46.2 µM), for inactives: at the highest dose activity change, negative = growth inhibition, hits mostly inhibitors. 420,000 tested, 12% active. AID 686979, 2013; also: potency is read from the fitted curve at half-maximal effect; nearly all actives have a fitted effect of over 55% in size
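Chicken DT40 Tdp1-/- cells complemented with human TDP1, 400 cells/well, exposed to compounds plus 20 nM camptothecin for at least 48 h at 37 C; viability read as ATP content by CellTiter-Glo luminescence.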
HT1080NT lethal: qHTS for induction of synthetic lethality in tumor cells producing 2HG: qHTS for the HT-1080-NT fibrosarcoma cell line | HT-1080-NT fibrosarcoma viability, CellTiter-Glo ATP luminescence, 48 h | Potency, µM (top dose mostly 46.1 µM), for the others: at the top dose activity, negative = less viability, actives largely listed as cytotoxic | 360,000 tested, 1.6% active | AID 686970, 2013;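 also: NT is the 2HG producing partner of a matched IDH1 knockdown line; potency is read from the fitted curve at half-maximal effect; 0% = DMSO-treated cells and -100% = media-only wells without cells; nearly all actives have a fitted effect of over 55% in size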
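Viability by CellTiter-Glo luminescence after 48 h compound exposure at 37C of HT-1080-NT cells (750/well, RPMI, 5% FBS). % activity scaled between DMSO wells and medium-only wells, then curve-fitted and categorized by curve class.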
IL1B secr inh: qHTS for Inhibitors of Inflammasome Signaling: IL-1-beta AlphaLISA Primary Screen; THP-1 LPS/ATP IL-1B secretion, AlphaLISA, 16 h; stronger effect = lower value; activity change, % at 57.5 µM; 360,000 tested, 4.7% active; AID 743279, 2014; in the data active = activity change below about -50%; inconclusive = mostly about -30% to -49%
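Secreted IL-1B measured by AlphaLISA bead assay after 16 h compound exposure of THP-1 cells; compounds (final up to 57.5 uM) added 1 h before LPS (250 ng/mL) and ATP (1.25 mM) stimulation; lower signal means less secretion.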
* marks the source's active call; other numbers are inactive results; ? = inconclusive; / = no result shown; [ ] = remark or other dose. Shown are actives, neighbours in structure and some others; about 19% of the full set was active somewhere. Unless noted, calls follow the shape of the dose curve; as a rule, active = well fitted curve in the direction sought with a large enough effect; inconclusive = small, poorly fitted or top-dose-only effect, or another doubt; inactive = no such curve, though single readings can be large; an effect the other way counts as inactive or inconclusive. Unless noted, % is scaled to controls: 0 for no effect and ±100 for the full control effect.

SMILES | ELG1 repair inh | TDP1 cell noCPT | HT1080 IDH1KD tx | DT40 TDP1 CPT | HT1080NT lethal | IL1B secr inh
CCN1C[C@@H]2[C@@H]3C(=O)N(Cc4ccccc4)C(=O)[C@@H]3[C@](CC)(C1=O)N2C(=O)c1ccc(C(F)(F)F)cc1 | 13% | -8% | 9% | -8% | 17% | 14
O=C1Nc2ccccc2Oc2cc([N+](=O)[O-])cc(Oc3ccccc3)c21 | -28% | ? | -12% | ? | -1% | 8
O=C(Cn1c(=O)n2ncnc2c2c3c(sc21)CCCC3)c1ccccc1 | -25% | ? | -2% | 23µM* | 4% | -4
Cc1cccc(/C=N/NC(=O)C(C)Nc2cccc3ccccc23)n1 (stereo unspecified) | ? | ? | -25% | ? | -20% | 37
COc1cccc(NC(=O)CSc2nnc3scc(-c4ccc(Cl)cc4)n23)c1 | / | 18µM* | / | ? | / | /
O=c1c2ccccc2c(C=NCCCN2CCOCC2)c(O)n1Cc1ccc2c(c1)OCO2 | -17% | ? | -2% | -31% | -14% | ?
Cc1oc2ncn(C)c(=O)c2c1C(=O)N(C)c1ccccc1F | / | 12% | / | -7% | / | /
COCCN1C[C@@H](CO)O[C@@H](n2cnc3c(NCCCO)ncnc32)C1 | / | -3% | ? | -3% | 22% | -26
CC(C)CC(=O)N1CC(=O)Nc2ccc(F)cc2C1c1ccccc1 (stereo unspecified) | -7% | -28% | 6% | -1% | 7% | 10
CCCCOc1ccc(S(=O)(=O)Nc2ccc(-c3ccc(N4CCCCCC4)nn3)cc2)cc1 | / | ? | / | 13µM* | / | /
CC(C)c1ccc(NC(=O)CSc2nnc(-c3ccccc3)n2C)cc1 | / | -11% | / | -15% | / | /
COc1cccc(C(=O)Nc2nc3nc(-c4ccccc4)cc(=O)n3[nH]2)c1 | / | -16% | / | -2% | / | /
COc1cccc(CC2(CO)CCN(C(=O)NCCc3ccccc3)CC2)c1 | ? | -9% | 1% | -10% | 5% | -12
COc1ccc(CCNC(=O)Cc2c(C)c3c(cc(C)c4c(C)coc43)oc2=O)cc1 | / | -20% | / | ? | / | /
CCS(=O)(=O)N1CCc2cc(C(=O)Nc3cccc(C(C)=O)c3)ccc21 | / | 18µM* | / | ? | / | /
CCc1cc2c(NCC(=O)O)ncnc2s1 | 8% | ? | 8% | -3% | 3% | -2
COc1cccc(N2CCN(S(=O)(=O)c3ccc(-c4cnc(C5CC5)o4)cc3)CC2)c1 | -2% | 0% | 0% | -20% | -4% | 23
COc1ccc(S(=O)(=O)N2CCCC(C(=O)N3CCCCCC3)C2)cc1 (stereo unspecified) | -2% | 18µM* | 10% | ? | 9% | 5
CCCCOc1cc(NCc2ccccc2)c2ncn(C(C)C)c2c1 | 1% | 21µM* | ? | 23µM* | -27% | 27
CCN(c1ccccc1)S(=O)(=O)c1cc(C(=O)OC(C)C(=O)Nc2ccc3c(c2)OCCO3)ccc1C (stereo unspecified) | ? | 16µM* | -25% | ? | -13% | 16
O=C1c2ccccc2C(c2nc3ccccc3[nH]2)N1c1ccccn1 (stereo unspecified) | / | 11% | 7% | 7% | 21% | -3
O=C(N/N=C/c1cc(Cl)ccc1O)c1ccccc1Br | ? | 6.5µM* | 9.2µM* | 6.5µM* | ? | 298
CCOc1ccc2[nH]c(=O)c(CN(Cc3cccs3)C(CC)c3nnnn3C(C)(C)CC)cc2c1 (stereo unspecified) | ? | 18µM* | ? | 21µM* | ? | ?
CCOc1ccc(CNC(=O)CN2N=C(c3ccccc3)CCC2=O)cc1OC | / | -1% | / | -5% | / | /
CCCC(=O)Nc1c2c(nc3ccccc13)N(c1ccccc1)CC2 | -18% | ? | 26µM* | ? | ? | 0
SMILES | ELG1 repair inh | TDP1 cell noCPT | HT1080 IDH1KD tx | DT40 TDP1 CPT | HT1080NT lethal | IL1B secr inh
COCCCn1c(SCC(=O)Nc2ccc(OC)cc2)nc2c(sc3ccccc32)c1=O | / | -4% | / | 5% | / | /
CCn1ccnc1CN(C)C(=O)c1cc(COc2ccc(OC)c3ccccc23)on1 | -5% | ? | ? | 15µM* | -25% | -16
Cn1c(=O)c2c3c(sc2n2c(SCC(N)=O)nnc12)CC(C(C)(C)C)CC3 (stereo unspecified) | 23µM* | ? | ? | 23µM* | ? | -1
COc1cc(/C=N/N2CCCCC2)cc(OC)c1O | 7% | 18µM* | 0% | 18µM* | -22% | 44
O=C(N/N=C/c1cc(Br)ccc1O)C(c1ccncc1)N1CCOCC1 (stereo unspecified) | -10% | 8.2µM* | ? | 4.1µM* | -18% | 90
CC(C)C[C@H](NC(=O)c1[nH]cnc1C(=O)N[C@@H](C)c1ccccc1)C(=O)OCc1ccccc1 | ? | 26µM* | ? | 29µM* | ? | 24
O=C(NCCSc1ncc(-c2ccc(F)cc2)[nH]1)c1ccco1 | 14% | ? | 23% | ? | 2% | 33
C[C@H](NC(=O)c1nc[nH]c1C(=O)NC(c1ccccc1)c1ccccc1)C(=O)OC(C)(C)C | 0% | ? | ? | -96% | ? | ?
COC(=O)c1ccc2nc(-c3ccccc3)c(Cc3ccccc3C(F)(F)F)n2c1 | / | -17% | 3% | 0% | 4% | 17
CCCc1nc(SC2CCCC2)c2c(=O)n(C)c(=O)n(C)c2n1 | -13% | 23µM* | 0% | 23µM* | 3% | 33
O=C(Nc1ccc(C(=O)N2CCOCC2)cc1)c1cc(-c2cccnc2)nc2ccc(Cl)cc12 | ? | 2.1µM* | -20% | 1.8µM* | -7% | ?
O=C(Nc1ccccc1)N1CC[C@@]2(CCCN(C(=O)c3csnn3)C2)C1 | / | -7% | / | 10% | / | /
COc1cc(/C=N/N(c2ccccc2)c2ccccc2)ccc1O | -3% | 0% | 16µM* | -10% | 18µM* | ?
COc1ccc2oc(C(=O)Nc3nc(-c4ccccn4)cs3)c(C)c2c1 | -2% | 5.8µM* | ? | 5.8µM* | -28% | 28
CCOC(=O)CC(NC(=O)N1CCC(CN2CCC(C)CC2)CC1)c1ccccc1 (stereo unspecified) | / | 3% | / | 5% | / | /
